hgDAF12 agonist = hgDAF-12 agonism, primary luciferase screen. HEK293 GAL4-hgDAF12 UAS-luciferase reporter, agonist luminescence; normalized to butyrate control. activation, % at 6.8 µM. actives 1.8% (n = 370,000). AID 687014;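 active = activation above a cutoff set at the mean of all screened compounds plus 3 SD, cut at about 10% in these data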
ssDAF-12 act = activates DAF-12 receptor from parasite S. stercoralis; HEK293 ssDAF-12/GRIP1 lit1-tk-luc reporter, luminescence; % of 3 µM dafachronic acid response; activation, % at 6.8 µM; actives 1% (n = 370,000);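 active = activation above the mean over all tested compounds plus 3 SD, cut at about 0.9% in these data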
DAX1 inh-1 = inhibits human nuclear receptor DAX1. inhibition, % at 6.75 µM. HEK293 Gal4-DAX1 luciferase reporter, luminescence. AID 504766. P51843. actives 0.99% (n = 340,000);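 active = inhibition above the mean over all tested compounds plus 3 SD, cut at about 4.2% in these data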;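 also: inhibition shows as a rise in luminescence from relieved DAX1 repression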
Target sequence (P51843 207-470 limits assumed): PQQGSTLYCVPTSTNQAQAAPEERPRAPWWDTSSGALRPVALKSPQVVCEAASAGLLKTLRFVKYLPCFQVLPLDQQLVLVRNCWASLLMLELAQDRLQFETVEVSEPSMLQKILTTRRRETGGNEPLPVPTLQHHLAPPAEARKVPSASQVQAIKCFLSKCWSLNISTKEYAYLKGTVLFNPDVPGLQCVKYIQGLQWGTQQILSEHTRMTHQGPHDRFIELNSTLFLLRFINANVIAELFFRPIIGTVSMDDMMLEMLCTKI
DAX1 inh-2 = inhibitors of DAX1 repression of SF-1 activated StAR promoter; inhibition, % at 6.8 µM; actives 1.1% (n = 370,000); HEK293T StAR-luciferase reporter, SF-1/DAX-1 repression relief;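 active = inhibition above the mean over all tested compounds plus 3 SD, cut at about 3.6% in these data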;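 also: higher inhibition means more luminescence from relief of DAX-1 repression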
hcDAF12 agonist = H. contortus DAF-12 activation, primary screen | HEK293 hcDAF-12 lit1-tk-luc reporter, luminescence; 0% DMSO, 100% Δ7-dafachronic acid | activation, % at 6.8 µM | actives 1.4% (n = 370,000);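 active = activation above the mean of all tested compounds plus 3 SD, cut at about 5.5% in these data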
A number is an active result; 0 = inactive; - = no result given. Compounds with a hit are over-represented: about 4.1% of the library has one in this group of screens.

SMILES | hgDAF12 agonist | ssDAF-12 act | DAX1 inh-1 | DAX1 inh-2 | hcDAF12 agonist
CC(=O)Nc1ccc(NC(=O)C2CCCN2C(=O)Nc2ccc(F)c([N+](=O)[O-])c2)cc1 (stereo not drawn) | 0 | 0 | 4.9 | 0 | 0
Cc1ccnc2nc(C(=O)OCC(=O)c3ccc(NC(=O)CC(C)C)cc3)nn12 | 0 | 0 | 5.5 | 0 | 0
O=C(COC(=O)c1cc2c(s1)CCC2)Nc1ccc(F)cc1 | 0 | 0 | 4.5 | 0 | 0
Cn1c(=O)c(=O)n(C)c2cc(S(=O)(=O)N3CCN(CCO)CC3)ccc21 | 0 | 0 | - | 0 | 0
O=C(NCCN1C(=O)C2C3C=CC(C3)C2C1=O)NCc1ccccc1 (stereo not drawn) | 0 | 0 | 0 | 0 | 0
Cc1ncoc1C(=O)N1CCc2c([nH]c3ccccc23)C1C1CCCCC1 (stereo not drawn) | 0 | 0 | 0 | 0 | 6.1
COc1ccc2nc(N/C(N)=N/S(C)(=O)=O)nc(C)c2c1 | 0 | 0 | 4.6 | 0 | 0
O=C(NNC(=S)Nc1ccccc1)c1cccc(Br)c1 | 0 | 0 | 0 | 0 | 0
CCn1c2nc(SCCN3CCOCC3)nnc2c2cc(C)cc(C)c21 | 0 | 0 | 0 | 0 | 0
O=C(O)c1cc(=O)c2c(Cl)cc(Cl)cc2[nH]1 | 0 | 0 | 0 | 0 | 0
CN(C)CCSc1nnc(-c2ccccc2)o1 | 0 | 0 | 0 | 0 | 0
CCOC(=O)[C@@]12CN(C(=O)OC(C)(C)C)CC=C1N(Cc1ccc(OC)cc1)C(=O)[C@H]2CC(=O)N1CCSCC1 | 0 | 0 | - | 0 | 0
O=C(c1nc2ncccn2n1)N1CCN(c2ccccc2)CC1 | 0 | 0 | 0 | 3.7 | 0
Cc1cc(SCC(=O)c2ccccc2)n2nc(C)nc2n1 | 0 | 0 | 0 | 0 | 6.2
Cn1cccc1C(=O)NCCc1ccccc1 | 13.2 | 0 | 0 | 0 | 0
O=C(Nc1c(-c2ccc(C(F)(F)F)cc2)nc2ncccn12)c1ccccc1 | 0 | 0 | - | 0 | 0
CCOC(=O)N1CCN(C(=O)C[C@H]2C[C@@]3(C(=O)OC)C(=C[C@H](COCc4ccccc4)O[C@@H]3C)N(CCc3ccc(OC)c(OC)c3)C2=O)CC1 | 0 | 0 | - | 0 | 0
Cc1ccc(-c2cc(C(=O)N=Nc3c(O)[nH]c4ccccc34)[nH]n2)cc1C | 0 | 0 | - | 0 | 0
N#Cc1cccc(NC(=O)OCCN2C(=O)CCC23CCC(c2ccc(Cl)cc2)CC3)c1 (stereo not drawn) | 0 | 0 | - | 0 | 0
COc1ccc(N2C(=O)CC(Sc3nc(C)cc(C)n3)C2=O)cc1OC (stereo not drawn) | 0 | 0 | 0 | 0 | 0
C(=C\c1ccccc1)/CSc1nc2ncccc2[nH]1 | 0 | 0 | 4.5 | 0 | 0
COc1cc(C(=O)NC2CCCCN(C(C)C)C2=O)cc(OC)c1OC (stereo not drawn) | 0 | 0 | - | 0 | 0
O=S1(=O)CC(N2CCCC2)CN1C1CCCC1 (stereo not drawn) | 0 | 0 | - | 0 | 0
CCOC(=O)CC[C@@H]1CC[C@]2(CCCN(C(=O)C3CCCC3)C2)O1 | 0 | 0 | - | 0 | 0
Cc1cc(C)c(NC(=O)C2CCCN2CCC(C)C)c(C)c1 (stereo not drawn) | 0 | 0 | 4.8 | 0 | 0
SMILES | hgDAF12 agonist | ssDAF-12 act | DAX1 inh-1 | DAX1 inh-2 | hcDAF12 agonist
Cn1cccc1C(=O)NC1CCCCCC1 | 0 | 0 | 0 | 4.4 | 0
COC(=O)NNC(=O)C(c1ccccc1)c1ccccc1 | 0 | 0 | 0 | 0 | 0
O=C(Nc1ccccc1)Nc1nc2ncccn2c1-c1ccc(F)c(F)c1 | 0 | 0 | - | 0 | 0
O=C(COC(=O)c1ccc2c(c1)OCO2)Nc1ccccc1OC(F)F | 0 | 0 | 0 | 0 | 0
CCCCn1nnnc1C(c1cc2ccccc2o1)N(CCN(C)C)Cc1ccccc1 (stereo not drawn) | 0 | 0 | - | 0 | 0
CCCN(CC(=O)Nc1cccc(Br)c1)CC(=O)Nc1ccc(F)c(F)c1F | 0 | 0 | 0 | 0 | 0
CC1CC1C(=O)Nc1nc(-c2cccs2)c(-c2cccs2)s1 (stereo not drawn) | 0 | 2.0 | 0 | 0 | 0
Cn1cccc1C(=O)OCC(=O)NC1CCS(=O)(=O)C1 (stereo not drawn) | 0 | 2.5 | 0 | 0 | 0
Cc1ccsc1C=Nc1ccc(O)cc1 | - | - | 0 | - | -
O=C1CCCC2=C1C1(CCCCC1)N=C(Nc1nc3ccccc3o1)N2 | 0 | 0 | 0 | 0 | 0
COc1ccc(N/C=C/C(=O)c2ccc(C)cc2)c([N+](=O)[O-])c1 | 0 | 0 | 0 | 3.6 | 0
C/C(=N\NC(=O)c1ccccc1F)c1ccc2c(c1)Nc1ccccc1S2 | 10.7 | 0 | 0 | 0 | 0
Nn1c(Cc2cccc3ccccc23)nnc1SCc1ccccc1 | 0 | 0 | 0 | 0 | 0
COC[C@@H]1CCCN1c1ccc2c(c1)O[C@@H]1CCN(C1)S2(=O)=O | 0 | 0 | - | 0 | 0
CN(C(=O)c1cccc(NC(=O)Cc2ccc(NC(=O)C3CCCN(C(=O)c4ccccc4)C3)cc2)c1)C1CC1 (stereo not drawn) | 0 | 0 | - | 0 | 0
CC(=O)OCCCN(C)CC/C=C1/c2ccccc2CSc2ccccc21 | 0 | 1.0 | 0 | 0 | 0
NC(=O)CSc1nnc(-c2ccco2)n1-c1ccc(F)cc1 | 0 | 0 | 0 | 0 | 0
Cc1cc(NC(=O)COc2ccccc2C(N)=O)no1 | 0 | 0 | 4.8 | 0 | 0
O=C(c1nc2ncccn2n1)N1CCN(c2ccc(F)cc2)CC1 | 0 | 0 | 0 | 0 | 0
O=C1Nc2ccccc2N=C(c2ccc3c(c2)OCO3)C1N(C(=O)c1ccc2ccccc2c1)C1CC1 (stereo not drawn) | 11 | 0 | - | 0 | 5.6
CCc1ccccc1Nc1nc(-c2cccnc2)cs1 | 0 | 0 | 0 | 0 | 0
Cc1ccc(CNC(=O)Cn2nnc(C(=O)Nc3cc(C)ccc3C)c2N)cc1 | 0 | 0 | 0 | 0 | 0
Cc1cc(-c2onc3ccc(Cl)cc23)ccc1O | 0 | 0 | 0 | 0 | 6.2
FC(F)(F)c1cccc(-c2cc3nc(NCCOc4ccccc4)ccn3n2)c1 | 12 | 0 | - | 0 | 0
Cc1ncoc1C(=O)N1CCc2c([nH]c3ccccc23)C1C(C)(C)C (stereo not drawn) | 0 | 1.0 | 0 | 0 | 5.6
SMILES | hgDAF12 agonist | ssDAF-12 act | DAX1 inh-1 | DAX1 inh-2 | hcDAF12 agonist
Cc1ccccc1-n1c(-c2ccoc2C)n[nH]c1=S | 0 | 1.3 | 0 | 0 | 0
O=C(O)c1ccnc(C(=O)O)c1 | 0 | 0 | 4.5 | 0 | 0
c1coc(-c2nc3ccccc3s2)c1 | 0 | 0 | 0 | 0 | 0
CC1(C)C2CC=C(/C=N/NC(=S)Nc3cccnc3)C1C2 (stereo not drawn) | 0 | 1.0 | 0 | 0 | 0
Cc1cccc(Cn2nc(C)c(NC(=O)c3ccc(F)cc3)c2C)c1 | 0 | 0 | 0 | 0 | 0
CCCCCCNC(=O)C1CSCCS(=O)(=O)N1Cc1ccccc1 (stereo not drawn) | 0 | 0 | - | 0 | 0
CCOCCCNC(=O)C(c1ccccc1)N(Cc1cccs1)C(=O)CNC(C)=O (stereo not drawn) | 0 | 0 | 0 | 0 | 0
c1ccc(SCCCCNC2CCCC2)cc1 | 0 | 1.7 | 0 | 0 | 0
CCC1=C(c2ccc(OC)cc2)CCC(C(=O)O)C1C (stereo not drawn) | 0 | 61 | 0 | 0 | 0
